In PubChem BioAssay (NCI):
This is part of a sample that, as a whole, favours compounds with a hit. Of some 79,000 tested, about 15% had one in any assay. The source made the active and inactive calls. Rule as the data show it: active = growth inhibition above about 70%; inactive = the rest.

Columns and labels:
[1] = NCI Yeast Anticancer Drug Screen. Data for the rad52 strain (AID 147);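 also: 0% = growth of vehicle-treated control cultures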; details: S. cerevisiae rad52 mutant growth inhibition, active compounds read high
Outline: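 Compounds are applied to a genetically defined yeast strain lacking normal DNA damage repair, and inhibition of growth is expressed relative to cultures given vehicle only.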

[2] = NCI Yeast Anticancer Drug Screen. Data for the wt1 strain (AID 149);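 also: 0% = growth of vehicle-treated wt1 cultures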; details: S. cerevisiae wt1 strain (SPY 50644) growth inhibition, active compounds read high
Outline: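 Compounds are added to wt1 yeast cultures. Growth is then measured. Inhibition is expressed relative to vehicle-treated controls.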

[3] = NCI Yeast Anticancer Drug Screen. Data for the rad50EPP+ strain (AID 151);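 also: 0% = growth of vehicle-treated control cultures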; details: S. cerevisiae rad50 mutant strain, active compounds read high
Outline: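 Compounds were applied to the rad50EPP+ yeast strain, which bears a defined DNA repair alteration, and growth inhibition was determined relative to vehicle-treated cultures.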

[4] = NCI Yeast Anticancer Drug Screen. Data for the mgt1 strain (AID 153); details: S. cerevisiae mgt1 mutant growth inhibition, active compounds read high
Outline: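 Strain: mgt1 yeast, one of a set carrying defined DNA damage repair or cell cycle control alterations. Compound-treated growth compared with vehicle.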

[5] = NCI Yeast Anticancer Drug Screen. Data for the rad50 strain (AID 155);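 also: 0% = growth of vehicle-only cultures of the same strain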; details: S. cerevisiae rad50 strain growth inhibition, active compounds read high
Outline: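 Inhibition values express reduced yeast growth in compound-treated cultures relative to vehicle-treated controls.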

[6] = NCI Yeast Anticancer Drug Screen. Data for the mec2-1 strain (AID 157); details: S. cerevisiae mec2-1 strain, active compounds read high
Outline: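 Strain: mec2-1 (DNA repair/cell cycle alteration). Compound exposure, then growth measured; inhibition expressed relative to vehicle.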

[7] = NCI Yeast Anticancer Drug Screen. Data for the rad14 strain (AID 159);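 also: 0% = growth of vehicle-treated control cultures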; details: S. cerevisiae rad14 strain growth inhibition, active compounds read high
Outline: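 A mutant yeast strain defective in DNA damage repair is treated with compound; inhibition of its growth is scored against untreated, vehicle-exposed cultures.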

[8] = NCI Yeast Anticancer Drug Screen. Data for the sgs1 mgt1 strain (AID 161);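 also: 0% = growth of cultures given vehicle only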; details: S. cerevisiae sgs1 mgt1 strain, active compounds read high
Outline: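 Read-out: growth inhibition vs vehicle controls. Cells: mutant yeast strain deficient in DNA damage repair.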

[9] = NCI Yeast Anticancer Drug Screen. Data for the CLN2oe strain (AID 163);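 also: 0% = growth of vehicle-only control cultures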; details: S. cerevisiae CLN2oe strain, active compounds read high
Outline: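 Growth of a genetically modified yeast strain is measured after compound exposure and compared with cultures given vehicle alone.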

[10] = NCI Yeast Anticancer Drug Screen. Data for the cln2 rad14 strain (AID 165);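 also: 0% = growth equal to vehicle treated cultures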; details: S. cerevisiae cln2 rad14 strain, active compounds read high
Outline: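 Compounds are applied to the cln2 rad14 yeast strain, and growth is then compared with that of vehicle-treated cultures to give inhibition.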

[11] = NCI Yeast Anticancer Drug Screen. Data for the bub3 strain (AID 167); details: S. cerevisiae bub3 mutant strain, active compounds read high
Outline: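 Steps: expose the mutant yeast strain to compound; grow alongside vehicle-treated cultures; measure growth; express inhibition against the vehicle cultures.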

[12] = NCI Yeast Anticancer Drug Screen. Data for the wt2 strain (AID 169);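 also: 0% = growth of vehicle-treated yeast cultures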; details: S. cerevisiae wt2 strain growth inhibition, active compounds read high
Outline: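 This strain belongs to a panel of yeast strains with defined genetic alterations in DNA damage repair or cell cycle control. Compounds are applied, and growth inhibition is measured against vehicle-treated cultures.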

[13] = NCI Yeast Anticancer Drug Screen. Data for the sgs1 strain (AID 173);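 also: 0% = growth of vehicle-only control cultures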; details: S. cerevisiae sgs1 mutant, active compounds read high
Outline: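 Growth of a yeast strain bearing a defined genetic alteration is measured after compound treatment. Inhibition is expressed relative to vehicle-only controls.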

[14] = NCI Yeast Anticancer Drug Screen. Data for the mlh1 rad18 strain (AID 175); details: S. cerevisiae mlh1 rad18 strain growth inhibition, active compounds read high
Outline: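 Read-out is yeast growth inhibition, calculated against vehicle-only controls. The compound was applied to a strain engineered with DNA damage repair alterations.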

[15] = NCI Yeast Anticancer Drug Screen. Data for the rad18 strain (AID 177); details: S. cerevisiae rad18 mutant growth inhibition, active compounds read high
Outline: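 Growth of the mutant yeast strain after compound exposure, normalised to vehicle-only cultures.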

[16] = at 5.0 µM (retest, dose inferred, filed as 0.5)
[17] = at 50.0 µM (retest, dose inferred, filed as 5.0)

Measured: growth inhibition

CC[N+](CC)(CC)c1ccccc1
active: [5]; [17] 98% | [6]; [17] 98% | [11]; at 50.0 µM 75.5% | [14]; [17] 99%
inactive: [1]; at 1.2 µM 8% | [1]; at 3.7 µM -7% | [1]; at 11.0 µM 0% | [1]; at 33.0 µM -3% | [1]; at 100.0 µM -6% | [2]; at 1.2 µM -21% | [2]; at 3.7 µM -27% | [2]; at 11.0 µM -28% | [2]; at 33.0 µM -26% | [2]; at 100.0 µM -28% | [3]; at 1.2 µM -8% | [3]; at 3.7 µM -14% | [3]; at 11.0 µM -14% | [3]; at 33.0 µM -22% | [3]; at 100.0 µM -20% | [4]; at 1.2 µM 1% | [4]; at 3.7 µM 1% | [4]; at 11.0 µM -6% | [4]; at 33.0 µM 8% | [4]; at 100.0 µM -8% | [5]; at 1.2 µM 19% | [5]; at 3.7 µM 24% | [5]; [16] 17% | [5]; at 11.0 µM 16% | [5]; at 33.0 µM 14% | [5]; at 50.0 µM 62.5% | [5]; at 100.0 µM 21% | [6]; at 1.2 µM -5% | [6]; at 3.7 µM -3% | [6]; [16] 35% | [6]; at 11.0 µM -8% | [6]; at 33.0 µM 1% | [6]; at 50.0 µM -1.75% | [6]; at 100.0 µM 8% | [7]; at 1.2 µM -28% | [7]; at 3.7 µM -36% | [7]; at 11.0 µM -34% | [7]; at 33.0 µM -33% | [7]; at 100.0 µM -25% | [8]; [16] -21% | [8]; [17] -13% | [8]; at 50.0 µM 39.8% | [9]; at 1.2 µM 16% | [9]; at 3.7 µM 5% | [9]; at 11.0 µM 8% | [9]; at 33.0 µM -11% | [9]; at 100.0 µM -8% | [10]; [16] 20% | [10]; [17] 33% | [10]; at 50.0 µM 24.1% | [11]; at 1.2 µM 16% | [11]; at 3.7 µM 15% | [11]; [16] 31% | [11]; at 11.0 µM 15% | [11]; at 33.0 µM 19% | [11]; [17] 26% | [11]; at 100.0 µM 11% | [12]; at 1.2 µM -23% | [12]; at 3.7 µM -32% | [12]; at 11.0 µM -32% | [12]; at 33.0 µM -23% | [12]; at 100.0 µM -30% | [13]; at 1.2 µM -15% | [13]; at 3.7 µM -21% | [13]; at 11.0 µM -22% | [13]; at 33.0 µM -19% | [13]; at 100.0 µM -23% | [14]; [16] 30% | [14]; at 50.0 µM 26.2% | [15]; at 1.2 µM 3% | [15]; at 3.7 µM 10% | [15]; at 11.0 µM 6% | [15]; at 33.0 µM 3% | [15]; at 100.0 µM 10%
